High-throughput results (PubChem)
In the library only some 1.2% were active in any assay of this set; here they are far more common.
PfHsp40 rescue: rescue of PfHsp40-mediated yeast toxicity. growth rescue, % at 12.5 µM. S. cerevisiae expressing PfHsp40, growth rescue, ATP luminescence. AID 504582. 340,000 tested, 0.68% active; in the data active means growth rescue above about 28%, passing the limit was not always enough; inconclusive means no clear call, values can overlap the other calls;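 further: yeast W303a lacking pdr1 and pdr3 grown in galactose medium; growth measured after three days at 30 °C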
Y pestis TopoI: inhibitors of Yersinia pestis topoisomerase I; Y. pestis Topo-I cleavage product accumulation, plate reader; activity, % at 10 µM; 360,000 tested, 0.064% active; AID 504884; in the data active means activity above about 50%, passing the limit was not always enough; inconclusive means no clear call, values can overlap the other calls
VHR inh abs: inhibitors of human VHR1 phosphatase (DUSP3); 290,000 tested, 0.52% active; recombinant VHR phosphatase, pNPP absorbance; AID 1654; P51452; inhibition, % at 13.3 µM; in the data active means inhibition above about 50%
Vc quorum ag: inducers of Vibrio cholerae quorum light production without autoinducers. V. cholerae BH1578 lux reporter, luminescence, 6 h. 350,000 tested, 0.16% active. activation, % at 18.7 µM; in the data active means activation mostly above about 9.7%, no sharp cut-off; inconclusive means no clear call, values can overlap the other calls; inactive means mostly below about 3.7%
BioA inh: blocks M. tuberculosis BioA enzyme activity; purified M. tuberculosis BioA enzyme, plate reader; inhibition, % at 9.99 µM; 360,000 tested, 0.096% active; in the data active means inhibition above about 40%; inconclusive means no clear call, values can overlap the other calls
TcdB GH inh: inhibitors of Clostridioides difficile toxin B glycohydrolase | TcdB glycohydrolase enzymatic assay, plate reader | inhibition, % at 9.99 µM | 350,000 tested, 0.24% active; in the data active means inhibition above about 10%
* hit, by the source's call; i = inactive; ? = inconclusive; . = no result given; ! = not active in a repeat.

SMILES | PfHsp40 rescue | Y pestis TopoI | VHR inh abs | Vc quorum ag | BioA inh | TcdB GH inh
CCCC#Cc1cnc2c(c1)C(=O)N([C@H](C)CO)C[C@@H](C)[C@@H](CN(C)Cc1ccccc1)O2 | . | . | . | . | 7 | -1
Cc1cc(Cl)ccc1C(=O)C1CCCN(C(=O)c2cncs2)C1 (stereo not drawn) | 377* | 8 | 2 | 0 | 4 | 0
COc1ccc(CCN2CC(C(=O)Nc3nnc(Cc4ccccc4)s3)CC2=O)cc1OC (stereo not drawn) | 0 | 31 | . | i | -1 | 1
C[C@@H]1CCCCO[C@@H](CN(C)C(=O)Cc2ccccc2)[C@H](C)CN([C@@H](C)CO)C(=O)c2cc(NC(=O)C3CCCCC3)ccc2O1 | . | . | . | . | -5 | .
Cc1cc(OCCn2nc(C(=O)O)c3ccccc3c2=O)ccc1C(C)C | 1 | 83* | 39 | 0 | -2 | 1
CC1=CC(C)(C)N(C)C(=O)N1c1ccc(Cl)cc1 | -1 | 0 | 23 | 1 | 1 | .
COc1c(O)c(=O)n2c3ccccc3c3ccnc1c32 | 66* | -2 | . | 0 | 0 | -5
CCN1/C(=C/c2ccc3cc(C)ccc3[n+]2C)Sc2ccc3sccc3c21 | 153* | -6 | 22 | 0 | -3 | 0
COc1ccc(CNC(=O)c2cc3c(s2)CN(Cc2ccccc2)C3)cc1 | 0 | -4 | -3 | i | . | 10*
Oc1ccc(-c2csc(Nc3ncccn3)n2)c(O)c1 | 1 | -5 | 15 | 0 | . | -2
CC1(C)Cc2cccc(OC(=O)NC3CCCCC3)c2O1 | . | . | . | . | . | 1
O=c1oc2ccccc2c2c1SC(C(F)(F)F)C2 (stereo not drawn) | -1 | 12 | 56* | 8 | -3 | .
CCCCCCCCNC(=O)CCNC(=O)c1ccc(C(C)(C)C)cc1 | 47* | 2 | 6 | 2 | -1 | -9
CCC(C)Sc1cccc(-c2nc3ccccn3c2NCc2ccccc2)c1 (stereo not drawn) | 219* | -4 | . | 0 | -2 | 0
O=c1oc2ccccc2n1Cc1ccccc1 | 0 | 7 | -13 | i | . | 0
CSc1nc(Cc2ccccc2)nc2ccccc12 | -1 | 13 | 53* | 0 | . | 0
Cc1ccc(C(=O)N2CC(C)SC2=Nc2cccc(S(=O)(=O)N(C)C)c2)cc1 (stereo not drawn) | 2 | -4 | 4 | -2 | 1 | .
CC(=O)c1csc(-c2cccc(-c3nc4ccc(Cl)cn4c3NC3CCCCC3)c2)c1 | 1 | 13 | . | i | 0 | 0
Cc1cc(N2C(=O)C(O)=C(C(=O)c3cc4ccccc4o3)C2c2ccc([N+](=O)[O-])cc2)no1 (stereo not drawn) | 0 | 6 | -18 | i | -1 | 1
Cc1ccc(Cc2c(-c3ccc(C)cc3)nc3ccc(Cl)cn23)cc1 | . | -5 | . | 0 | -2 | 11*
O=C1N=c2ccccc2=C1c1sc(=S)n(-c2ccc(O)cc2)c1O | -1 | -32 | 10 | -1 | -1 | 2
CCCCC(CC)C(=O)Nc1ccc(C)c(O)c1 (stereo not drawn) | . | -1 | 53* | 0 | . | 0
C=CCNc1nc(-c2ccccn2)nnc1-c1ccccc1 | 354* | -1 | 20 | 1 | 0 | .
O=c1c2cc(Cl)ccc2nc(-c2ccc([N+](=O)[O-])cc2)n1O | 179* | 6 | 19 | i | . | 1
CN(CC(=O)Nc1c(Cl)cccc1Cl)C(=O)c1cccc(-n2cccc2)c1 | 0 | 1 | . | -17 | . | -3
SMILES | PfHsp40 rescue | Y pestis TopoI | VHR inh abs | Vc quorum ag | BioA inh | TcdB GH inh
CCOC(=O)c1ccc(NC(=O)N2CCN(Cc3cccc(F)c3)CC2)cc1 | 1 | 15 | 7 | 0 | . | 1
COc1cc(CNc2ccc3[nH]c(=O)[nH]c3c2)ccc1OCc1c(F)cccc1Cl | 0 | -3 | 53* | i | -2 | 0
Cc1nn(-c2ccccc2)c(N2CCCC2)c1/C=C1\N=C(c2ccccc2)OC1=O | -1 | -2 | -1 | 0 | . | -1
COc1cccc(-c2cn(CC[C@H]3CC[C@@H](NC(=O)CN(C)C)[C@@H](CO)O3)nn2)c1 | . | . | . | . | 1 | -1
O=C(O)CCCn1nc(-c2ccccc2)c2ccccc21 | 0 | 4 | 24 | 0 | 0 | 1
CCOC(=O)/C=c1/s/c(=C/c2ccc3cc(OC)ccc3c2)c(=O)n1CC(=O)NCC1CCCO1 (stereo not drawn) | -1 | 3 | . | i | . | 12*
COC(=O)c1cccc2c1-c1ccccc1/C2=N\NC(N)=O | 0 | -3 | . | -1 | -1 | 1
CC12CCC(=O)N1C(C(=O)OCc1c(Cl)cccc1Cl)CS2 (stereo not drawn) | 1 | 23 | 10 | -16 | 1 | 12*
Cc1cc(C)c(-c2noc(C(=O)OC(C)(C)C)c2C(=O)OC(C)(C)C)c(C)c1 | -1 | 34 | 1 | 51* | -3 | .
CC(=NCCCn1ccnc1)c1c(-c2ccccc2)[nH]n(-c2nc3ccccc3s2)c1=O | -2 | 16 | 24 | i | 41* | .
CC(C)(C)c1ccc(C(=O)NNC(=S)NC(=O)c2cccnc2)cc1 | 109* | -4 | 7 | 22 | 1 | -1
CC(=O)c1ccc(OCC(=O)NC2CCCCCC2)cc1 | 1 | -8 | . | -2 | 1 | -1
Cc1ccc(OCC(=O)Nc2ccc(S(=O)(=O)Nc3ccccn3)cc2)c(C)c1 | 1 | 1 | 56* | -3 | 4 | .
CC(C)(C)C(O)C(Oc1ccc(Cl)cc1)n1cncn1 (stereo not drawn) | 141* | 2 | -6 | i | 1 | 0
CN(C)C1(CN=Cc2cc(Cl)cc([N+](=O)[O-])c2O)CCCCC1 | 42* | -10 | 1 | 0 | . | 0
COC(=O)c1ccccc1 | . | . | . | . | . | 1
COc1ccc(-c2nn(CC(=O)Nc3ccc(Cl)c(Cl)c3)c(=O)c3ccccc23)cc1 | -1 | -8 | 52* | 1 | . | .
O=C(c1cc(Br)c(Br)s1)N1CCN(C/C=C/c2ccccc2)CC1 | 2 | 58* | 28 | 6 | -3 | .
Cc1cccc(S(=O)(=O)N2CCCCN3[C@H](CO)[C@H](c4ccc(C#CC(C)C)cc4)[C@H]3C2)c1 | . | . | . | . | -6 | -3
Cc1nc(N)nc(N)c1Oc1ccc(Cl)cc1 | 0 | 1 | . | 526* | 0 | 1
COc1ccc(N2CCN(C(=O)c3ccc(S(=O)(=O)N4CCOCC4)cc3)CC2)cc1 | 2 | -1 | 51* | i | -1 | .
CCOc1ccccc1N(C)C(=O)c1cn(CC)c(=O)c2cc(OC)c(OC)cc12 | -1 | 11 | 21 | i | 0 | 0
COc1ccc(C(=O)c2cnc3cc4c(cc3c2C)OCO4)cc1 | 0 | 3 | 12 | i | 6 | .
CC(C)NC(=O)Nc1ccc2c(c1)C(=O)N([C@@H](C)CO)C[C@H](C)[C@H](CN(C)S(=O)(=O)c1cn(C)cn1)O2 | . | . | . | . | 0 | 1
COc1ccccc1OC(C)C(=O)Nc1ccc2c(c1)OCCO2 (stereo not drawn) | -1 | 4 | 56* | 0 | 0 | 0
CCc1c(C)sc(NC(=O)c2cccs2)c1C(=O)OC(C)C | 0 | 14 | -19 | i | . | .
COc1ccccc1C(=O)NNC(=S)NC(=O)c1ccco1 | 71* | 0 | -8 | 0 | . | .
O=C(N/N=C/c1c(O)n(-c2ccc(Cl)cn2)c(=O)c2ccccc12)C1CC1 | -2 | -4 | 28 | -2 | . | .
